Laboratory results as given in PubChem BioAssay AID2284375 (EPA ToxCast).
Records with an inconclusive call do not appear. Activity calls are given as the source filed them. How the source made its calls: active means hit-call score of the fitted dose curve at least 0.9, where 1 is the maximum; inconclusive means response in the unintended direction; inactive means score below 0.9.

Molecular target: Estrogen receptor (Homo sapiens) (UniProt P03372)
Test: ERF_US_NR_hESR1: Eurofins (ERF) Nuclear Receptor (NR) Cell Based Protein-Protein Interaction LeadHunter Assay for human Estrogen Receptor alpha (ERa) Agonism
Protocol: ERF_US_NR_hESR1 is a cell-based, single-readout assay that uses extracted gene-proteins in a cell-line assay. Measurements were taken 5 hours after chemical dosing in a 384-well plate. See ERalpha Human Estrogen NHR Cell Based Agonist Protein-Protein Interaction Assay, DiscoverX.ERF_US_NR_hESR1 is an assay component calculated from the ERF_US_NR_hESR1 assay. It is designed to […].Data from the assay component ERF_US_NR_hESR1 was analyzed at the assay endpoint, ERF_US_NR_hESR1, in the positive analysis fitting direction relative to DMSO as the negative control and baseline of activity. Using a type of binding reporter, gain-of-signal activity can be used to understand changes in binding as they relate to gene ESR1. To generalize the intended target to other relatable targets, this assay endpoint is annotated to the nuclear receptor intended target family, where the subfamily is steroid.
Cells were seeded in a total volume of 20 uL into white walled, 384-well microplates and incubated at 37C overnight prior to testing. Briefly, intermediate dilution of sample stocks was performed to generate 5X sample in assay buffer. 5 uL of 5X sample was added to cells and incubated at37C for 300 minutes. Final assay vehicle concentration was 1%. The results are expressed as a percent efficacy of the control ligand.

Sequence of Estrogen receptor (Homo sapiens) (P03372 whole entry, looked up): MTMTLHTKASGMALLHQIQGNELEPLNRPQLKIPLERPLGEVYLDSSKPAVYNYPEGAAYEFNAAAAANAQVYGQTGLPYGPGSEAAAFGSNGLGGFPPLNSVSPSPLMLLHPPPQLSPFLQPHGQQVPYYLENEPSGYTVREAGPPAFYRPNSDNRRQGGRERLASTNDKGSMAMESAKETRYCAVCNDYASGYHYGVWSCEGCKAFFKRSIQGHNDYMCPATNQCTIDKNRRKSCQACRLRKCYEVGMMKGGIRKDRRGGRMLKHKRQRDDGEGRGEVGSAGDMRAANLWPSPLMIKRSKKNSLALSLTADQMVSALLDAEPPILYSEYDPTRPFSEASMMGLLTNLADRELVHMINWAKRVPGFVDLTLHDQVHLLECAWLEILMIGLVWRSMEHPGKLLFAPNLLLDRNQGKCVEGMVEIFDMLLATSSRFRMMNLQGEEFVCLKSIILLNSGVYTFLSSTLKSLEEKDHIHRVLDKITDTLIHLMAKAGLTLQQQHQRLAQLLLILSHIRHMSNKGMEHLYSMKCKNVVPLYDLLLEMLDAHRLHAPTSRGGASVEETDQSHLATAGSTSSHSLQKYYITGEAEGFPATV

SMILES | AC50 | outcome
OCC(F)(F)OC(F)(F)C(F)(F)OC(F)(F)C(F)(F)OC(F)(F)F | 19.5 µM (active) | –
NS(=O)(=O)C(F)(F)C(F)(F)C(F)(F)C(F)(F)C(F)(F)C(F)(F)C(F)(F)C(F)(F)F | – | inactive
OCC(F)(F)OC(F)(F)C(F)(F)OC(F)(F)C(F)(F)OC(F)(F)CO | – | inactive
